# PRMT1 FP inh: inhibitors of human PRMT1; 370,000 compounds, 1.3% hits; Q99873; recombinant PRMT1, activity-based probe fluorescence polarization; inhibition, % at 2.79 µM;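 active = inhibition above about 21% made by adding two undisclosed values, limit read from the data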
# ABHD5 PLIN5 PPI: blocks binding of human ABHD5 to perilipin-5; Q00G26+Q8WTS1; Split G. princeps luciferase complementation, luminescence, 4 h; inhibition, % at 4 µM; 360,000 compounds, 0.78% hits; AID 602281;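 active = inhibition above the mean inhibition across every tested compound plus 3 SD, cut at about 22% in these data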;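 also: 0% = DMSO only wells and the 100% control is not disclosed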
# rCAG RNA binder: molecules binding r(CAG) RNA repeats; r(CAG) RNA repeat, TO-PRO-1 dye displacement fluorescence; inhibition, % at 3 µM; 370,000 compounds, 1.3% hits;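 active = inhibition above the plate cutoff, the mean of all test compounds on that plate plus 3 SD, cut at about 35% in these data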;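 also: 0% = DMSO alone and 100% = 100 µM mitoxantrone as full dye displacement; higher means more dye released from RNA so lower well fluorescence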
# TLR9-MyD88 inh: TLR9-MyD88 interaction inhibition. AID 504734. CHO BLA complementation TLR9-MyD88, CCF4 FRET ratio. inhibition, % at 4.98 µM. Q9NR96+Q99836. 340,000 compounds, 0.21% hits;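 active = inhibition above the mean over all tested compounds plus 3 SD, cut at about 21% in these data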;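 also: 0% = DMSO only wells and 100% = clavulanate BLA inhibitor control wells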
# TLR4-MyD88 BLA: blocks binding of human TLR4 to MyD88; O00206+Q99836; HeLa CL3-4 TLR4/MyD88 BLA complementation, FRET ratio; inhibition, % at 8.4 µM; 200,000 compounds, 0.18% hits; in the data active = inhibition above about 25%;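 also: 0% = vehicle and 100% = reference inhibitor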
# NOD2-RIPK2 inh: blocks binding of human NOD2 to RIPK2 | 360,000 compounds, 0.38% hits | CHO BLA complementation NOD2-RIPK2, CCF4 ratio | inhibition, % at 4.98 µM | O43353; in the data active = inhibition above about 21%;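 also: 0% = vehicle only and 100% = reference blocker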
# rCAG binder conf: r(CAG) RNA repeat binding, confirmation; TO-PRO-1 dye displacement fluorescence; shares compounds with rCAG RNA binder; 4,300 compounds, 70% hits; inhibition, % at 3 µM;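 active = inhibition above a per-plate cutoff, the mean inhibition of sample wells plus 3 SD, cut at about 35% in these data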;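 also: loss of TO-PRO-1 fluorescence as compound displaces dye from 1x1 AA loop RNA; 0% = DMSO only wells and 100% = 100 µM mitoxantrone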
# DNA CAG counter: disrupts DNA CAG TO-PRO-1 complex, flagging rCAG hits | shares compounds with rCAG RNA binder | d(CAG) DNA oligo TO-PRO-1 dye displacement, fluorescence | inhibition, % at 3 µM | 4,300 compounds, 94% hits | AID 652068;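 active = inhibition above its plate's cutoff, the mean test-well inhibition plus 3 SD, cut at about 4.8% in these data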;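 also: 0% = DNA dye mix with DMSO and 100% = 100 µM mitoxantrone; hits displace the dye from DNA and so lower well fluorescence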
# Numbers without * were called inactive; x = not tested or not shown. An excerpt weighted towards active compounds, which were near 3.3% of everything screened.
SMILES,PRMT1 FP inh,ABHD5 PLIN5 PPI,rCAG RNA binder,TLR9-MyD88 inh,TLR4-MyD88 BLA,NOD2-RIPK2 inh,rCAG binder conf,DNA CAG counter
O=C(O)CCC(=O)N1N=C(c2ccc(Br)cc2)CC1c1ccc(Br)cc1 (stereo not given),2,1,38*,0,x,-10,51*,14*
CCc1ccc(Nc2nnc(SCC(=O)Nc3ccc(C(=O)O)cc3)s2)cc1,2,-7,36*,3,x,3,22,5.0*
CCCC1CCC2(CC1)CCC2OC(=S)Nc1ccccc1OC (stereo not given),7,x,x,x,x,x,x,x
Cc1ccccc1C(=O)Nc1cccc(C(=O)Nc2ccccc2C(=O)O)c1,5,0,36*,-1,x,-9,23,3
COc1ccccc1NC(=O)c1cc2ccccc2o/c1=N\O,9,6,6,-4,x,8,x,x
CC(OC(=O)C1=Cc2ccccc2OC1)C(=O)NCC1CCCO1 (stereo not given),8,-12,71*,3,x,-9,78*,44*
CC(Oc1ccc(Br)cc1)C(=O)Nc1ccc(S(=O)(=O)Nc2nccs2)cc1 (stereo not given),-2,0,52*,-12,x,-17,34,9.4*
O=C(CSc1ccsc1[N+](=O)[O-])Nc1cc(F)ccc1F,4,5,38*,3,-6,-5,15,11*
CCOc1ccc(S(=O)(=O)N2CCNC(=O)C2)cc1,2,-8,54*,-3,x,-15,3,1
Cc1cc(C)nc(NS(=O)(=O)c2ccc(NC(=O)CSc3nc(-c4ccccc4)c(C#N)c(=O)[nH]3)cc2)n1,2,-5,45*,-8,-6,6,30,7.4*
CCN(CC)S(=O)(=O)c1cccc(C(=O)N/N=C/c2cccc(O)c2O)c1,10,4,37*,8,-4,-11,33,13*
Cc1cc(C)nc(N2CCC(C(=O)N(C)CCc3ccccc3)CC2)n1,5,x,-3,x,x,x,x,x
CCOC(=O)c1c(C)oc2c1c(C=NCC1CCCO1)c(O)c1ccccc12 (stereo not given),18,-21,6,5,0,-3,x,x
COc1ccc2[nH]c(C(=O)O)c(NS(=O)(=O)c3ccc(C)cc3C)c2c1,0,1,49*,-6,x,-9,24,4.9*
CCc1ccc([C@@H]2CC=C(C(=O)O)[C@H](c3ccc(C)cc3)N2S(=O)(=O)c2ccc(C)cc2)cc1,2,6,79*,2,x,-13,82*,50*
COC(=O)[C@]12C[C@H](CC(=O)NCC34CC5CC(CC(C5)C3)C4)C(=O)N(Cc3ccc4c(c3)OCO4)C1=C[C@H](C(C)(C)C)O[C@@H]2C,2,x,6,x,x,x,x,x
COC(=O)C1CN(Cc2ccccc2)CCS(=O)(=O)N1Cc1cn(Cc2ccc(F)cc2)nn1 (stereo not given),-1,x,0,x,x,x,x,x
CC[C@@H](C)[C@H](NC(=O)Cc1c(C)c2cc3c(C)coc3c(C)c2oc1=O)C(=O)O,-4,3,21,1,x,-12,x,x
CCn1c(C)cc(/C=C2/SC(=S)NC2=O)c1C,1,2,0,-2,1,-2,x,x
Cc1ccccc1Nc1nc(N)nc(COC(=O)c2ccco2)n1,-2,3,2,-2,x,-14,x,x
Cc1ccc(C2=NCCn3c2c2ccc(C(F)(F)F)cc2[n+]3[O-])cc1,-3,10,-7,2,x,1,x,x
Cc1cc(O)c(Sc2ncn[nH]2)cc1NS(=O)(=O)c1ccc(Cl)cc1,2,12,5,-7,x,3,x,x
COc1ccc(NC(=O)Nc2nc(C(N)C3CCCCC3)cs2)cc1 (stereo not given),-4,-2,40*,x,x,-2,25,4.6*
O=C1CCN(C(=O)c2cccs2)c2ccccc21,-1,6,3,3,-4,-1,x,x
COc1ccc(C(=O)c2ccc(OC)c(Br)c2)cc1Br,0,4,3,-3,-15,-1,x,x
SMILES,PRMT1 FP inh,ABHD5 PLIN5 PPI,rCAG RNA binder,TLR9-MyD88 inh,TLR4-MyD88 BLA,NOD2-RIPK2 inh,rCAG binder conf,DNA CAG counter
CCOc1ccccc1C(=O)Nc1ccc(S(=O)(=O)Nc2cc(OC)nc(OC)n2)cc1,-1,4,51*,3,x,-6,28,7.6*
C/C=C1\NC(=O)[C@H](C)NC(=O)[C@@H](NC(=O)[C@@H](Cc2ccc(O)cc2)NC(=O)[C@@H](NC(=O)/C(C)=C/C)C(C)C)[C@@H](C)OC(=O)[C@H](CCCCc2ccc(O)cc2)NC(=O)[C@@H](CCC(=O)O)NC1=O,-6,1,36*,-5,x,-5,34,6.7*
CCOC(=O)c1sc(N2C(=O)C(O)=C(C(=O)c3ccco3)C2c2ccc([N+](=O)[O-])cc2)nc1C (stereo not given),7,1,80*,6,x,-7,85*,55*
CCOC(CCNC(=O)c1cc(-c2cccs2)nc2ccccc12)OCC,6,-3,-2,-12,x,-9,x,x
CCCCC[n+]1cccc2c3ccccc3ccc21,-1,2,7,5,18,-2,x,x
COc1cccc([C@@H]2CC=C(C(=O)O)[C@H](c3ccc(Cl)cc3)N2S(=O)(=O)c2ccc(C)cc2)c1,0,-1,64*,-5,x,7,62*,23*
CC(=O)c1cccc(NS(=O)(=O)c2c(C(=O)N3CCOCC3)c(C)n(C)c2C)c1,-2,-4,0,3,x,-6,x,x
Cc1ccccc1NC(=O)c1ccc(OCc2c(C)noc2C)cc1,9,2,-1,-15,x,-12,x,x
NC(CCc1ccccc1)c1csc(NC(=O)Nc2cccc(C(F)(F)F)c2)n1 (stereo not given),1,-6,40*,x,x,9,22,3
CCOC(=O)C1(C)CCN1C(=O)c1ccco1 (stereo not given),2,-5,1,x,x,-1,x,x
CCCCN(C(=O)CSc1nnc(-c2ccco2)o1)c1c(N)n(Cc2ccccc2)c(=O)[nH]c1=O,0,-6,-3,3,x,11,x,x
CC1OC(C2CCCCC2)Cc2[nH]c(=S)[nH]c(=O)c21 (stereo not given),2,-2,3,x,x,-16,x,x
Cc1cccc(NC(=O)CN2C(=O)N/C(=C\c3ccccc3OCc3ccc(C(=O)O)cc3)C2=O)c1,-1,0,61*,9,x,-3,67*,31*
COc1ccc(NC(=O)C2CSC(C)(C)N2C=O)cc1 (stereo not given),1,1,1,-2,-10,-3,x,x
COc1cc(/C=C2/C(=N)N3N=C(CC(=O)N4CCOCC4)SC3=NC2=O)ccc1OCc1ccc(F)cc1,4,4,36*,3,x,4,77*,35*
